Where a name gives a salt, the structure may show the parent alone. Values without a mark were called inactive.
test system: Vero E6 infected with SARS-CoV-2; assay: inhibition of SARS-CoV-2 cytopathic effect; higher = more antiviral protection, active = above 15; details: 100 nM; 48 h

Compound	inhibition of SARS-CoV-2 cytopathic effect
CCOC(=O)Nc1ccc2c(c1)N(C(=O)CCN(CC)CC)c1ccccc1S2 [ethacizin]	-2.38%
OCc1cncc(F)c1 [5-fluoro-3-pyridyl-methanol]	-10.8%
Cc1ncc(CO)c(CO)c1O [pyridoxine]	-7.58%
Oc1ccc(CC2NCCc3cc(O)c(O)cc32)cc1 (stereo not given) [higenamine]	1.77%
Cc1c(C)c(NCC(=O)N(C)C2CCN(Cc3ccc(C(N)=O)cc3)CC2)c(C)c(C)c1N	0.76%
COc1cccc(Nc2c(C(N)=O)cnc3c(C)cc(S(=O)(=O)c4cccc(C(=O)N(C)C)c4)cc23)c1	0.15%
CCNC(C)CN1CCc2c(c(=O)oc3ccccc23)C1 (stereo not given)	-0.83%
Cc1c(C)c2c(c(C)c1O)CCC(C)(C(=O)O)O2 (stereo not given) [trolox]	1.16%
COc1cccc2c1c(O)c(C(=O)N(C)c1ccc(C(F)(F)F)cc1)c(=O)n2C [tasquinimod]	1.4%
CC[N+](CC)(CC)CCOc1cccc(OCC[N+](CC)(CC)CC)c1OCC[N+](CC)(CC)CC [gallamine-triethiodide]	3.37%
C#Cc1cccc(Nc2ncnc3cc4c(cc23)OCCOCCOCCO4)c1 [icotinib]	-1.65%
C[C@]12CC[C@@H](O)C[C@H]1CC[C@@H]1[C@@H]2CC[C@]2(C)C(=O)CC[C@@H]12 [3-alpha-hydroxy-5-beta-androstan-17-one]	2.2%
C[C@]12CC[C@@H]3c4ccc(O)cc4CC[C@H]3[C@@H]1CCC2=O [estrone]	-0.92%
COC[C@@H](NC(C)=O)C(=O)NCc1ccccc1 [Lacosamide]	-8.79%
COC(=O)C[C@](O)(CCCC(C)(C)O)C(=O)O[C@@H]1C(OC)=C[C@]23CCCN2CCc2cc4c(cc2[C@H]13)OCO4 [homoharringtonine]	26.2% (active)
O=C1OC2(c3ccccc31)c1cc(I)c(O)c(I)c1Oc1c2cc(I)c(O)c1I [erythrosine]	-2.6%
Nc1ccc(S(=O)(=O)Nc2ccnn2-c2ccccc2)cc1 [sulfaphenazole]	1.62%
CNc1ncc2cc(-c3cc(NC(=O)NCCC(C)(C)C)c(F)cc3C)c(C)nc2n1	5.54%
COc1ccc2[nH]c3c(-c4cccc5ccccc45)nccc3c2c1	-0.2%
CO/N=C1\CN(c2nc3c(cc2F)c(=O)c(C(=O)O)cn3C2CC2)CC1CN (stereo not given) [gemifloxacin]	0.76%

Compound	inhibition of SARS-CoV-2 cytopathic effect
CCN(Cc1ccncc1)C(=O)C(CO)c1ccccc1 (stereo not given) [tropicamide]	3.33%
CC1(C)S[C@@H]2[C@H](NC(=O)[C@H](NC(=O)N3CCNC3=O)c3ccccc3)C(=O)N2[C@H]1C(=O)O [azlocillin]	1.05%
C[C@@H]1C[C@H]2[C@@H]3C[C@H](F)C4=CC(=O)C=C[C@]4(C)[C@@]3(Cl)[C@@H](O)C[C@]2(C)[C@H]1C(=O)COC(=O)C(C)(C)C [clocortolone-pivalate]	-2.33%
CN1CCN(c2cc(-c3ccccc3)nc(N)n2)CC1	2.45%
C[C@]12CC[C@H](O)C[C@H]1CC[C@@H]1[C@@H]2C[C@@H](O)[C@]2(C)[C@@H](C3=CC(=O)OC3)CC[C@]12O [digoxigenin]	-6.58%
CCOc1cc(C(C)(C)C)ccc1C1=N[C@@](C)(c2ccc(Cl)cc2)[C@@](C)(c2ccc(Cl)cc2)N1C(=O)N1CCN(CCCS(C)(=O)=O)CC1	1.86%
Cc1cc(/C=C/C#N)cc(C)c1Nc1ccnc(Nc2ccc(C#N)cc2)n1 [rilpivirine]	-2.82%
N[C@@H]1CCCN(c2c(/C=C3\SC(=O)NC3=O)cccc2-c2ccccc2)C1	-1.57%
CO/N=C(\C(=O)N[C@@H]1C(=O)N2C(C(=O)O)=C(Cn3ccc(=N)n3CCO)CS[C@H]12)c1csc(N)n1 [Cefoselis sulfate]	-1.18%
CC(C)(C)NCc1cc(Nc2ccnc3cc(Cl)ccc23)c2c(c1O)CCCC2 [naphthoquine-phosphate]	-0.22%
CC(C)(COP(=O)(O)OP(=O)(O)OC[C@H]1O[C@@H](n2cnc3c(N)ncnc32)[C@H](O)[C@@H]1OP(=O)(O)O)[C@@H](O)C(=O)NCCC(=O)NCCS [coenzyme-A]	2.41%
O=C(Nc1cccc(Cl)c1)c1ccccn1	-2.59%
CCCC(O)C(CC)CO (stereo not given) [2-ethyl-1,3-hexanediol]	1.14%
Nc1nc(/C(=C/CC(=O)O)C(=O)N[C@@H]2C(=O)N3C(C(=O)O)=CCS[C@H]23)cs1 [ceftibuten]	2.51%
CN(C)CC[C@@H](c1ccc(Cl)cc1)c1ccccn1 [chlorphenamine]	-0.53%
CCOC(=O)N1CSC[C@H]1C(=O)O [telmesteine]	2.74%
Cc1cccc(-c2n[nH]cc2-c2ccc(F)c(-c3cnn(CCO)c3)c2)n1	-2.29%
C[C@H](CCC(=O)O)[C@H]1CC[C@H]2[C@@H]3C[C@H](O)[C@@H]4C[C@H](O)CC[C@]4(C)[C@H]3CC[C@]12C [Hyodeoxycholic acid (HDCA)]	1%
CO/N=C(\C(=O)N[C@@H]1C(=O)N2C(C(=O)O)=C(CSc3nc(=O)c(O)nn3C)CS[C@H]12)c1csc(N)n1 [ceftriaxone]	1.41%
O=C(O)c1ccc(Nc2ncc3c(n2)-c2ccc(Cl)cc2C(c2c(F)cccc2F)=NC3)cc1	0.11%

Source: the supplement of paper PMC13380429
